Luc counter = blocks Kinase-Glo luciferase, a counter-screen artifact | Q27757 | Kinase-Glo luciferase, ATP luminescence, 8 min | Potency, µM (doses to about 38.3 µM), for the others: at the top dose activity change, negative = inhibition, usual class: inhibitors | 0.28% of 200,000 active; note: nearly all actives have a fitted effect of over 60% in size
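Compound is pinned into ATP-containing buffer (10 uM ATP, imidazole pH 7.2, 7 mM MgCl2). Kinase-Glo luciferase reagent is then added. Light output is recorded following an 8-min room-temperature incubation.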
RORgamma inh = ROR gamma (mouse) transcription inhibition. Drosophila S2 Gal4-RORgamma UAS-luciferase reporter, 20 h. Potency, µM (top dose mostly 53.6 µM), inactives show at the top dose activity change, negative = inhibition, hits mostly inhibitors. P51450. 5.4% of 310,000 active; note: nearly all actives have a fitted effect of over 60% in size
Target sequence (P51450 whole entry, looked up, the tested form may be a part): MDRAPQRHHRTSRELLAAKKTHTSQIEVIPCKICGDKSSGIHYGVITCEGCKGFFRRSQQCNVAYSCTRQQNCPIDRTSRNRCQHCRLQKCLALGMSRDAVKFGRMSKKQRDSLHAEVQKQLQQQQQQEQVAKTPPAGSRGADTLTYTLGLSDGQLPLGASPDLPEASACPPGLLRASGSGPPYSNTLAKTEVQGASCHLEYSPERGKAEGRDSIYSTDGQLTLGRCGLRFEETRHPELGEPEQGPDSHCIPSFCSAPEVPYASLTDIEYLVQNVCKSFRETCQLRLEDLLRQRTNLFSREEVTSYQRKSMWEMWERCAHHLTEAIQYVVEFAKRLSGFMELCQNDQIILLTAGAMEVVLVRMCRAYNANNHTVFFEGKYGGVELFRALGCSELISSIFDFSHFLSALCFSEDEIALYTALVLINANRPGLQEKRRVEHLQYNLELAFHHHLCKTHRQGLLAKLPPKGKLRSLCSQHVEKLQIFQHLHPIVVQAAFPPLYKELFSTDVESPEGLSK
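Stably transfected Drosophila Schneider cells are the test system, with ROR gamma fused to Gal4 and luciferase under UAS control; luminescence is read after 20 hr of 700 uM copper sulfate induction at ambient temperature.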
Gal4-VP16 FLuc = inhibits Gal4-VP16 luciferase reporter, ROR gamma counter-screen; Potency, µM (series often up to 53.6 µM), for inactives: top-dose activity, negative = inhibition, usual class: inhibitors; Drosophila S2 Gal4-VP16 UAS-luciferase, luminescence, 20 h; 3.5% of 310,000 active;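 note: Gal4-VP16 expression switched on by copper sulfate through the metallothionein promoter; nearly all actives have a fitted effect of over 50% in size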
* = called active by the depositor; ? = inconclusive; · = not tested or not shown; [ ] = dose if it differs, or a comment. In the library only some 6.2% were active in any assay of this set; here they are far more common. Calls come from the whole dose curve; as a rule, active = well fitted curve in the direction sought with a large enough effect; inconclusive = small, poorly fitted or top-dose-only effect, or another doubt; inactive = no such curve, though single readings can be large; an effect the other way counts as inactive or inconclusive. % is set by controls: 0 for no effect and ±100 for the full control effect; potency is the fitted concentration of half-maximal effect.

SMILES	Luc counter	RORgamma inh	Gal4-VP16 FLuc
Cc1c(C(=O)NC2CCC(C)CC2)oc2ccccc12 (stereo unspecified)	·	16%	-13%
CC(C)N(Cc1ccccc1)C(=O)CC(=O)N(Cc1ccccc1)C(C)C	·	-16%	4%
CC(=O)Nc1ccc(OCC(O)Cn2c(C)nc3ccccc32)cc1 (stereo unspecified)	5%	?	7.9µM*
C=CCn1cc(C(=O)NCc2ccco2)c(=O)c2cc(S(=O)(=O)N3CCCCCC3)ccc21	·	?	-4%
C/C(Cl)=C\Cn1c(NCCc2ccccc2)nc2c1c(=O)n(C)c(=O)n2C	-1%	7.1µM*	3.5µM*
S=c1[nH]nc(-c2ccc3c(c2)OCO3)n1-c1ccccc1	0%	8.9µM*	11µM*
O=C(Nc1ccc(-c2nc3ccccc3[nH]2)cc1)c1ccc2c(c1)OCO2	2%	?	11µM*
CC(CN1CCOCC1)OC(=O)c1ccc(Br)cc1 (stereo unspecified)	-2%	2µM*	?
CC(=O)c1ccc(NC(=S)N2CCC(Cc3ccccc3)CC2)cc1	·	20%	-4%
Cc1sc2ncn(/N=C/c3ccco3)c(=O)c2c1C	·	18%	8%
COc1ccc(C(=O)NC(=S)NNC(=O)c2c(-c3ccccc3)noc2C)cc1OC	·	4µM*	14µM*
CCOc1cccc(CNc2ccc(O)cc2)c1OCc1ccc(Cl)cc1	-2%	?	?
CCOc1ccc(CN(C)C(=O)c2ccc3ccccc3n2)cc1	·	14%	19%
CS(=O)(=O)c1ccc2nc(NC(=O)CCS(=O)(=O)c3ccccc3)sc2c1	·	18µM*	?
CN(CCc1ccccn1)C(=O)CN(C)S(=O)(=O)c1ccc2c(c1)c(=O)n(C)c(=O)n2C	1%	15%	-2%
CCOC(=O)CN1C(=O)S/C(=C/c2ccc(N3CCCCC3)o2)C1=O	-2%	-6%	-8%
N/C(=N\OC(=O)c1cccc2ccccc12)c1ccc(Br)cc1	1%	10µM*	5µM*
O=C(Nc1nnc(-c2ccc3c(c2)CCCC3)o1)c1ccc(Cl)cc1Cl	2%	1.6µM*	1.6µM*
COc1ccc(NS(=O)(=O)c2ccc(NC(=O)C3CCCO3)cc2)cc1 (stereo unspecified)	1%	37%	-8%
Cc1ccc(-n2c(=O)c3c(C)c(C)sc3n(Cc3cc(=O)n4ccccc4n3)c2=O)cc1C	4%	20%	-4%
Cc1nn(-c2ccccc2)c(N2CCCC2)c1/C=N/NC(=O)C1CC1	1%	-7%	-1%
Cc1ccc(CS(=O)(=O)CCC(=O)O)cc1	2%	11%	-10%
Cc1nn(C)c(C)c1/C=N/NC(=O)CCn1nc(C)c([N+](=O)[O-])c1C	-1%	-7%	3.5µM*
CCCC1(C)NC(=O)c2ccccc2O1 (stereo unspecified)	2%	1%	2%
CCCNC(=O)[C@H](C)NC(=O)c1ccc(Br)cc1	2%	24%	-14%
SMILES	Luc counter	RORgamma inh	Gal4-VP16 FLuc
O=C(c1ccccc1F)N1CCc2ccccc21	-1%	-17%	16%
CCN(CC)S(=O)(=O)c1ccc2c(c1)[nH]c(=S)n2CC	1%	6.3µM*	-23%
O=c1c2ccccc2[nH]c2ccccc12	-4%	?	20µM*
COC(=O)N1C(=O)[C@@](c2ccccc2)(C(C)C)N1C(=O)OC	·	10µM*	1%
C/C(=N/NC(=O)c1ccc(Br)s1)c1ccncc1	·	9%	24%
Cn1c(=O)c(-c2ccc(Cl)cc2)nc2cnc(N3CCNCC3)nc21	·	2%	-11%
COc1ccc(-c2cc(C(=O)N3CCOCC3)no2)cc1	·	10µM*	?
Cc1ccc(-c2nc(CSCC(=O)N3CCN(c4ccccn4)CC3)c(C)o2)cc1	0%	?	?
O=C(N/C(=C\c1ccc(Br)cc1)C(=O)N1CCOCC1)c1ccco1	·	0%	4%
COc1cc2c(cc1OC)C1O[C@](CCCCN3C(=O)c4ccccc4C3=O)(C2)OC2=C1C(=O)c1ccccc1C2=O	·	31%[10 µM]	-6%[10 µM]
Cc1ccc(C(=O)c2ccccc2C(=O)OCC(=O)NCC2CCCO2)cc1 (stereo unspecified)	-1%	-26%	-11%
CC(C)(C)c1cc(C(c2cccnc2)N2CCN(CCO)CC2)cc(C(C)(C)C)c1O (stereo unspecified)	-1%	13µM*	18µM*
CN(NS(=O)(=O)c1ccc(Br)cc1)c1nc(C(F)(F)F)nc2ccccc12	-3%	?	?
CC(=O)c1cccc(N(C(=O)c2csnn2)C(C(=O)NC2CCCC2)c2ccccc2)c1 (stereo unspecified)	·	12%	3%

High-throughput results deposited in PubChem BioAssay by National Center for Advancing Translational Sciences (NCATS).
